Over roughly 33,000 sequences, “e-score” has its median near -0.053; the highest 2% begin near 0.38. Many of the other results were omitted from the sample, so the highest values are more common in it than they were.

The experiment deals with T1, SIX1 homeodomain (reference allele) (human, UniProt Q15475 108-198).
T1 sequence: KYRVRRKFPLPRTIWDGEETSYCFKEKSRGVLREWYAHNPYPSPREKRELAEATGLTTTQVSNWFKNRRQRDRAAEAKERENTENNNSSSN
Briefly: universal protein binding microarray; Universal all-10-mer PBM (8x60K, AMADID 030236), 300 nM GST-tagged protein, Alexa Fluor 488 anti-GST; buffer, salt, pH and temperature not stated (as in Berger); high values mean tight binding. The settings on record: protein: ivt; tags: N-terminal GST; dsDNA, one strand shown. The gist of the method: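 Duplicate protein binding microarrays (universal 'all 10-mer', 8×60K format) were incubated with GST-tagged homeodomains at 300 nM final concentration. Binding was quantified as 8-mer E-scores with the Universal PBM Analysis Suite.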
On to AGGATCAG, for which the binding signal is 0.368 ± 0.0142 E-score.
Under AGGATCCC stands 0.379 ± 0.00668 E-score.
Under CTATCACA stands 0.311 ± 0.0251 E-score.
Under AAATATCC stands 0.271 ± 0.0279 E-score.
On to CTAAGATA, for which the binding signal was 0.241 ± 0.105 E-score.
For the sequence AATACTTG, the binding signal was 0.151 ± 0.0521 E-score.
Under ATCTGGCC stands 0.181 ± 0.0229 E-score; under CCGCGGTA, 0.194 ± 0.102 E-score; under CCGATCAC, 0.346 ± 0.0289 E-score.
Under ATCTAGGG stands 0.187 ± 0.0244 E-score; under CAGATCAC, 0.3666 ± 0.00216 E-score.
Under CTTGTATC stands 0.266 ± 0.0293 E-score.
As for ATCTGACC, the binding signal was determined as 0.282 ± 0.0195 E-score.
As for ATCAGTAC, the binding signal worked out at 0.2244 ± 0.00203 E-score.
Turning to ATCCGTCG, the binding signal worked out at 0.239 ± 0.00454 E-score.
As for ATAGTGCA, the binding signal amounted to 0.163 ± 0.0274 E-score.
In the case of GGGATCGA, the binding signal is 0.385 ± 0.0533 E-score.
As to GGCTATCA, the binding signal is 0.392 ± 0.0544 E-score.
Under AACGATAT stands 0.408 ± 0.0444 E-score.
On to TACGTGGA, for which the binding signal was 0.195 ± 0.113 E-score.
AAGATCCT: the binding signal was found to be 0.326 ± 0.0346 E-score.
Consider ATACCATG, for which the binding signal came to 0.362 ± 0.0283 E-score.
As for GATAATGA, the figure is 0.174 ± 0.0154 E-score; as for ATACCCCA, 0.43 ± 0.00878 E-score.
As for ATCCAAGA, the figure is 0.155 ± 0.0124 E-score; as for ATACATCG, 0.238 ± 0.0407 E-score.
Consider ATATGGTC, for which the binding signal came out at 0.277 ± 0.0141 E-score.
Under AATACCAC stands 0.33 ± 0.0283 E-score.
Under AGTGTCAC stands 0.253 ± 0.0143 E-score; under GCATATTA, 0.249 ± 0.0567 E-score.
For the sequence ATATATCA, the binding signal amounted to 0.4 ± 0.0452 E-score.
On to CGTATCCC, for which the binding signal is 0.389 ± 0.00815 E-score.
Under ATCATCTC stands 0.371 ± 0.00868 E-score; under GACGACAC, 0.164 ± 0.00255 E-score.
Under GATAGATA stands 0.364 ± 0.0331 E-score.
As for AGATGATC, the figure is 0.38 ± 0.0348 E-score; as for CGTATCAA, 0.466 ± 0.026 E-score; as for AAGGGATC, 0.377 ± 0.0133 E-score.
On to CAGCTATA, for which the binding signal came to 0.172 ± 0.0266 E-score.
With AGTGAGAC, the binding signal was determined as 0.198 ± 0.0551 E-score.
Turning to GGGGTCAA, the binding signal was found to be 0.151 ± 0.00175 E-score.
As to ATGATAGC, the binding signal was 0.379 ± 0.0583 E-score.
Under TACTCGGA stands 0.162 ± 0.0415 E-score; under ATATGGCG, 0.223 ± 0.0647 E-score.
For the sequence ATATCTCA, the binding signal was 0.391 ± 0.0526 E-score.
As for GATATACC, the figure is 0.4592 ± 0.00376 E-score; as for ATATGACC, 0.189 ± 0.0241 E-score.
As for AACGGATT, the figure is 0.204 ± 0.0564 E-score; as for CGATCTGC, 0.209 ± 0.00856 E-score; as for TACCTATA, 0.289 ± 0.0262 E-score.
For CTCGATCC, the binding signal worked out at 0.325 ± 0.0557 E-score.
CCTGATCG: the binding signal came out at 0.197 ± 0.0659 E-score.
Regarding AGAGATCA, the binding signal was found to be 0.302 ± 0.0481 E-score.
On to ATCCATGC, for which the binding signal amounted to 0.253 ± 0.0158 E-score.
As for AAGGATAC, the figure is 0.405 ± 0.0292 E-score.
Under ACTACTCG stands 0.163 ± 0.00508 E-score; under CCTTGTGA, 0.164 ± 0.0725 E-score; under AAGGATCT, 0.267 ± 0.029 E-score.
Under AGGGGTAG stands 0.214 ± 0.0325 E-score; under CGATCGCA, 0.284 ± 0.0349 E-score; under GTGTTATA, 0.219 ± 0.0623 E-score.
With AAGATATA, the binding signal is 0.28 ± 0.0929 E-score.
In the case of GTAACCCA, the binding signal is 0.169 ± 0.0635 E-score.
Take ATTATATC: the binding signal stood at 0.329 ± 0.0838 E-score.
With GATCATGC, the binding signal amounted to 0.242 ± 0.0641 E-score.
Under ATAGCATA stands 0.218 ± 0.00716 E-score; under ATATACCA, 0.326 ± 0.0157 E-score; under AGTGATAT, 0.451 ± 0.0283 E-score.
Under GATATCGA stands 0.42 ± 0.0378 E-score; under CAGTATCG, 0.4353 ± 0.00267 E-score.
As for GAGCCATA, the figure is 0.183 ± 0.0105 E-score.
On to AACATATA, for which the binding signal worked out at 0.235 ± 0.0646 E-score.
With GTATCTCA, the binding signal worked out at 0.392 ± 0.0267 E-score.
For CGATAACC, the binding signal is 0.2329 ± 0.00167 E-score.
Under GATCGTTA stands 0.198 ± 0.00351 E-score.
Turning to TATGGTAA, the binding signal turned out to be 0.166 ± 0.0578 E-score.
Under ACTCGATA stands 0.303 E-score; under AGGTATCC, 0.461 ± 0.0111 E-score.
As for ATATGCGG, the figure is 0.274 ± 0.0261 E-score; as for GAGTATAC, 0.262 ± 0.0252 E-score; as for AGGGATCC, 0.386 ± 0.0382 E-score.
For AGGATCTG, the binding signal was found to be 0.244 ± 0.0478 E-score.
Under AGTGGGAT stands 0.333 ± 0.0228 E-score; under CTATCATA, 0.341 ± 0.0419 E-score; under CGATATTA, 0.365 ± 0.045 E-score.
Under ACACCCGA stands 0.294 ± 0.0236 E-score.
As for AATACGAC, the figure is 0.18 ± 0.0741 E-score.

The values above are taken from PMC10668032, “Altered binding affinity of SIX1-Q177R correlates with enhanced WNT5A and WNT pathway effector expression in Wilms tumor”.
